Most compounds without a hit are left out; they make up all but 1.2% or so of the library.
NPR2 activator – human GC-B receptor activators, primary screen, HEK293 GC-B cells, cGMP TR-FRET, EC30 CNP; 370,000 tested, 0.11% active; AID 1920062, 2024; 0% at EC30 CNP, 100% saturating CNP; activation, % at 10 µM; Atrial natriuretic peptide receptor 2 (Homo sapiens), P20594;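 active means activation at 10 µM reaching about 35% in either raw or pattern-adjusted values, limit read from the data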
PLC-beta3 inh – human PLC-beta3 inhibitors, primary screen, biochemical, fluorescence; Purified PLC-beta3, fluorogenic substrate; inhibition, % at 12.2 µM; 370,000 tested, 0.18% active; AID 720704, 2013; in the data active means inhibition above about 11%;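 further: 0% = median of compound wells on plate and 100% = full blocker control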
GC-A act – GC-A stimulated cGMP production enhancers – HEK293 GC-A cells, cGMP TR-FRET, EC30 ANP, primary screen; 0% at EC30 ANP, 100% saturating ANP; activation, % at 10 µM; 370,000 tested, 0.14% active; AID 1671463, 2021; in the data active means activation above about 40%
Target sequence (P16066 whole entry, looked up): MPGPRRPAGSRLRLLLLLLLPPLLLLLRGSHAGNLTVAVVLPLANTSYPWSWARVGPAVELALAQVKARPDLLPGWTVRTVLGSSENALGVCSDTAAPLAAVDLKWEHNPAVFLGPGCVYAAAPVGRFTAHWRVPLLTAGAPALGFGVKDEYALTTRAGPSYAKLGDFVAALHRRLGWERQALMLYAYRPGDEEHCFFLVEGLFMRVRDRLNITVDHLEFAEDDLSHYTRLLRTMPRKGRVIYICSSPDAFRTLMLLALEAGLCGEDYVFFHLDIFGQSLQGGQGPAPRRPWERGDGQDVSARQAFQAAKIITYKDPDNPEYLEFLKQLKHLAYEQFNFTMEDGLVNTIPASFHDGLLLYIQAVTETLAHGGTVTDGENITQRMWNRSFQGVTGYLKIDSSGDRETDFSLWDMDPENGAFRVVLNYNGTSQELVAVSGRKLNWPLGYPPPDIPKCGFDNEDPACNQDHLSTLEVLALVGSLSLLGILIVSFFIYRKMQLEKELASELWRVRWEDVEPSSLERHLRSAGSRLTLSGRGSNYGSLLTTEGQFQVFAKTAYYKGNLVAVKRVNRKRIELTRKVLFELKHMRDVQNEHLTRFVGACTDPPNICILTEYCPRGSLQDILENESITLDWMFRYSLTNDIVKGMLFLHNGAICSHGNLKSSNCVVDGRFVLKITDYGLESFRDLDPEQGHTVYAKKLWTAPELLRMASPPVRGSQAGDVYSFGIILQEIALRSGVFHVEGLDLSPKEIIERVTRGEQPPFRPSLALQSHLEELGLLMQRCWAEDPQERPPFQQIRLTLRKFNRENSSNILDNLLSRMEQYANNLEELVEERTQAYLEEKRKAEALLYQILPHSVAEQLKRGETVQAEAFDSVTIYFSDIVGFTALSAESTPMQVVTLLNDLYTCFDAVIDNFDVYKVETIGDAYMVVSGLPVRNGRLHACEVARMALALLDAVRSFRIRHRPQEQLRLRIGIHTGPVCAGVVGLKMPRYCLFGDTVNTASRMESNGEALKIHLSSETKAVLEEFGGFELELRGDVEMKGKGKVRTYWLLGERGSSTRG
PLCg1 inh – PLC-gamma1 enzyme inhibitors, primary screen, biochemical, fluorescence, purified enzyme | fluorogenic substrate | inhibition, % at 12.2 µM | 370,000 tested, 0.84% active | 1-phosphatidylinositol 4,5-bisphosphate phosphodiesterase gamma-1 (Homo sapiens), P19174 | AID 720700, 2013; in the data active means inhibition above about 9.5%
Numbers without * were called inactive; i = inactive; . = not tested or not shown.

SMILES	NPR2 activator	PLC-beta3 inh	GC-A act	PLCg1 inh
COC(=O)c1ccc(C2c3[nH]c4ccccc4c3C[C@H]3C(=O)N(C4CC4)CC(=O)N23)cc1 (stereo partly drawn)	23.7	-1.1	55.0*	1.6
Nc1nc2c(ncn2[C@@H]2O[C@H](CNCC3=Cc4cc(O)ccc4OC3)[C@@H](O)[C@H]2O)c(=O)[nH]1	38.8*	-1.4	47.1*	-2.8
COc1ccc(-c2nc3cnccn3c2Nc2ccc(C)cc2)cc1	48.4*	i	61.7*	i
CC1(C)NC(=O)N(CC(=O)Nc2nc(-c3ccc(F)cc3)cs2)C1=O	6.5	0.1	47.8*	-0.4
CCN1CCN(c2ccc(NC(=O)CCc3c(C)nc4c(-c5ccc(F)cc5)c(C)nn4c3C)cc2)CC1	-4.4	-85.9	-10.5	-80.3
N#Cc1c(C#N)c(SSc2c(C#N)c(C#N)c(N)n2-c2ccccc2)n(-c2ccccc2)c1N	55.3*	1.8	-8.3	-0.4
CC(C)C(=O)Nc1cccc(C(=O)OCC(=O)c2ccc(Cl)cc2Cl)c1	-5.1	7.2	58.7*	3.0
Cn1nc([N+](=O)[O-])nc1S(C)(=O)=O	0.0	3.2	-4.2	47.3*
O=C(CCN1CCN(c2ccccc2)CC1)NNC(=O)c1cccc2ccccc12	6.2	1.5	1.2	3.8
COc1ccccc1NC(=O)c1ccc(C)c(S(=O)(=O)N2CCCCC2)c1	-6.5	-1.3	-2.0	12.6*
COC(=O)C1=C(C)N(Cc2ccccc2)C(=S)N[C@H]1c1ccc(Br)cc1	-8.9	-2.6	-6.5	1.4
CC1(C)Cc2c(c(N3CCOCC3)nc3sc4c(NCCN5CCOCC5)nnnc4c23)CS1	42.2*	-59.9	44.4*	-35.5
O=C(O)C1Cn2c(nc3c(c2=O)C2(CCCC2)Cc2ccccc2-3)S1 (stereo not drawn)	3.3	-37.4	3.1	-22.9
Nc1ccc(C(=O)n2c3ccccc3c3ccccc32)cc1	-9.4	-36.3	49.5*	-17.8
Cc1cccc(CN(CC(=O)N/N=C/c2cccs2)S(=O)(=O)c2ccc(Cl)cc2)c1	-7.4	2.8	3.7	4.3
O=C1NC(=O)C(Cc2ccc(Cl)cc2)(c2ccccc2)N1 (stereo not drawn)	1.3	0.9	-3.9	1.1
O=C(CSc1nnc(COc2ccc(Cl)cc2)o1)OC1CCCCC1	17.1	-0.8	76.1*	0.4
C[C@H](CO)N1C[C@H](C)[C@@H](CN(C)C(=O)OCc2ccccc2)OCc2cn(nn2)CCCC1=O	0.9	8.9	1.7	3.4
O=C1CCN(Cc2ccccc2)CCN1[C@H](CO)c1ccccc1	4.7	2.0	-2.0	1.6
O=C(CCNS(=O)(=O)c1ccccc1)NCCCSc1ccccc1	-1.3	-8.6	3.8	7.0
CNC(=O)C(=O)Nc1ccc(C)cc1C	1.5	0.2	0.2	1.0
CCC1CCCCN1S(=O)(=O)c1ccc(NC(=O)c2nc(S(C)(=O)=O)ncc2Cl)cc1 (stereo not drawn)	19.6	-17.7	42.4*	-7.8
COc1cc(C(=O)Nc2ccc(NC(=O)C3CCCCC3)nc2)cc(OC)c1OC	5.0	-4.1	-3.4	-1.6
O=C(Nc1ccccc1Cl)c1cc(C2CCCN(C(=O)c3ccccc3)C2)on1 (stereo not drawn)	3.4	10.8*	0.1	6.9
O=C(c1cccs1)N1C[C@H](O)[C@@H](n2cc(C3CC3)nn2)C[C@@H]1c1ccccc1	-4.0	4.4	-0.4	11.1*
SMILES	NPR2 activator	PLC-beta3 inh	GC-A act	PLCg1 inh
Clc1ccc(OCCSc2ncccn2)c(Br)c1	-0.3	-0.7	48.6*	-3.8
CCS(=O)(=O)c1ncc(Cl)c(C(=O)Nc2ccc(S(=O)(=O)N3CCCC(C)C3)cc2)n1 (stereo not drawn)	41.4*	-7.7	43.5*	-0.5
COCCn1c(SCC(=O)Nc2ccccc2)nc2c1c(=O)[nH]c(=O)n2C	-8.3	2.5	-3.3	9.8*
Oc1ccccc1N=Cc1ccc[nH]1	-2.5	-0.7	-1.8	-1.8
C=CCC[C@H](Cc1ccc(F)cc1)C(=O)OC[C@H](Cc1c[nH]c2ccccc12)NC(=O)[C@@H](CC=C)CC(=O)NCCO	-8.4	2.5	-2.2	12.3*
COc1ccc(-c2noc(C3CCCN(S(=O)(=O)c4cccc(Cl)c4)C3)n2)cc1OC (stereo not drawn)	-9.0	.	0.0	.
Oc1ccc(-c2[nH]ncc2-c2ccc(Br)cc2)c(O)c1	0.2	-5.5	66.6*	2.0
CCCCCCCCSC1=CC(=O)C(OC)=C(OC)C1=O	8.4	-3.8	45.2*	2.0
Cc1n[nH]c(=O)c2c(NC(=O)CSc3nn(-c4ccc(F)cc4)c(=S)s3)oc(C)c12	5.1	-9.9	-2.2	-8.0
O=C1NN(c2ccccc2)C(=O)/C1=C\c1cccc(OC(=O)c2cccs2)c1	12.5	-3.2	40.7*	-0.8
O=C1C=CC(=Nc2ccc3c(c2)Cc2cc(F)ccc2-3)O1	35.3*	-41.1	33.1	-27.5
COc1ccc(NC(=S)Nc2cc(C)[nH]n2)cc1Cl	2.4	-5.5	5.5	-0.3
CCN1CCN(C(CNS(=O)(=O)c2ccc(Cl)cc2)c2cccnc2)CC1 (stereo not drawn)	2.7	-5.9	-1.9	11.6*
COCOCCn1cc(CN2CCS(=O)(=O)N(Cc3ccc(-c4ccc(Cl)cc4)cc3)C(C)C2=O)nn1 (stereo not drawn)	-3.4	1.6	48.9*	1.6
COc1ccc(-c2nc(NC(=O)CSc3nnc4ccccn34)ns2)cc1	45.1*	-27.1	0.8	-25.1
O=c1cc(-c2ccccc2Cl)oc2cccc(O)c12	-2.9	0.5	-6.1	5.2
COc1ccccc1CN1CC(C(=O)N(C)CCc2ccccn2)CCC1=O (stereo not drawn)	4.8	13.3*	2.2	5.6
COC1=CC(=O)c2c(ccc3ncnc(N)c23)C1=O	-7.3	-4.2	-6.8	12.9*
C#Cc1cccc(Nc2nc(NCCOC)nc3ccsc23)c1	37.4*	-40.9	35.2	-23.7
O=C(Nc1nnc(Cc2ccccc2)s1)Nc1ccccc1F	0.9	0.3	2.0	12.0*
CCOc1cccc2c1OC1(C)CC2NC(=O)N1c1cccc(Cl)c1 (stereo not drawn)	-1.0	2.5	2.1	-5.5
COc1ccc(C(=O)N2CCCCC2c2cc(C(=O)Nc3ccc(OC)cc3C)no2)cc1 (stereo not drawn)	0.5	0.3	-0.6	0.7
Cc1ccc(O)c(C(=O)c2cc(C#N)c(=O)n(C(C)c3ccccc3)c2)c1 (stereo not drawn)	-8.6	-2.8	-3.8	2.1
Cc1ccc(S(=O)(=O)N2CCN(C(=O)CCN3C(=O)c4ccccc4C3=O)CC2)cc1C	-6.9	-0.5	-11.7	0.8
O=C(O)c1ccc(C2NCC(c3ccccc3Cl)c3c2[nH]c2ccccc32)cc1 (stereo not drawn)	0.0	-19.9	54.0*	-11.1
S=c1[nH]cc(-c2ccccc2)n1-c1ccccc1	-1.5	6.2	-0.9	13.0*
CC(=O)N1c2ccc(S(=O)(=O)N3CCC(C(=O)Nc4cc(C)cc(C)c4)CC3)cc2CC1C (stereo not drawn)	2.6	-8.3	-2.7	0.4
Oc1ccc(C[C@@H]2CNCCN2CCc2cc(C(F)(F)F)cc(C(F)(F)F)c2)cc1	11.9	2.8	9.4	2.4
CC1CCCCN1CCNC(=O)C1CCN(S(=O)(=O)c2cccc3nsnc23)CC1 (stereo not drawn)	1.6	-9.4	0.7	2.3

From PubChem BioAssay
